# FMDV antiviral: blocks foot and mouth disease virus; FMDV antiviral cell-based qHTS; Potency, µM (titrated, usually from 57.9 µM), for inactives: at the highest dose activity change, negative = inhibition, actives largely listed as inhibitors; hit rate 1.2% among 410,000; calls by dose curve; tested in HEK293T cells; further: read-out not given here; potency means the concentration at half of the fitted maximal effect; nearly all actives have a fitted effect of over 45% in size
# LASV entry inh: Lassa virus entry inhibition; Lassa virus pseudotype entry inhibition, cell reporter; Potency, µM (series often up to 37.9 µM), without a hit: top-dose activity change, negative = inhibition, usual class: inhibitors; hit rate 1.2% among 300,000; calls by dose curve; tested in HEK293 cells; further: potency means the concentration at half of the fitted maximal effect; nearly all actives have a fitted effect of over 50% in size
# HCMV inh: blocks human cytomegalovirus replication | HFF cells, HCMV-luciferase reporter, 72 h; hits give low values | activity change, negative = inhibition, % at 57.5 µM | hit rate 4.5% among 410,000 | AID 1259415; in the data active means activity change below about -60%; inconclusive means no clear call, values can overlap the other calls; inactive means above about -39%
#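 HFF cells seeded 16 h at 37C, treated with compounds, infected with luciferase-reporter HCMV at MOI 1 PFU/cell; luciferase read at 72 h post infection, normalized to buffer-only and Salinomycin controls.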
# Vaccinia Venus: vaccinia inhibition (Venus reporter) | Vaccinia virus Venus reporter expression, fluorescence | Potency, µM (top dose mostly 36.5 µM), for inactives: at the highest dose activity change, negative = inhibition, hits mostly inhibitors | hit rate 0.46% among 330,000; calls by dose curve; tested in A549 cells; further: potency means the concentration at half of the fitted maximal effect; nearly all actives have a fitted effect of over 30% in size
# Vaccinia mCherry: vaccinia inhibition (mCherry reporter); Vaccinia virus mCherry reporter infection, fluorescence; Potency, µM (doses to about 36.5 µM), for inactives: at the top dose activity change, negative = inhibition, most hits filed as inhibitors; hit rate 0.63% among 310,000; calls by dose curve; tested in A549 cells; further: potency means the concentration at half of the fitted maximal effect; nearly all actives have a fitted effect of over 35% in size
# MARV entry inh: inhibitors of Marburg virus binding or cell entry. Potency, µM (titrated, usually from 37.8 µM), without a hit: at the highest dose activity change, negative = inhibition, hits mostly inhibitors. hit rate 1.8% among 300,000. Marburg virus pseudotyped entry inhibition, cell reporter; calls by dose curve; tested in HEK293 cells; further: potency means the concentration at half of the fitted maximal effect
# Active calls of the source: *; i = inactive; u = inconclusive; x = not tested or not shown; + = active, no number; [ ] = dose if it differs, or a comment. Most compounds without a hit are left out; they make up all but 6.5% or so of the library. On the % scale 0 is the no-effect control and ±100 the full control effect.
SMILES,FMDV antiviral,LASV entry inh,HCMV inh,Vaccinia Venus,Vaccinia mCherry,MARV entry inh
CCOC(=O)c1ccc(NC(=O)Nc2ccon2)cc1,13%,x,+,x,x,x
Cc1cc(C)cc(-n2cc(C(=O)O)c(=O)cc2C)c1,-15%,10%[46.1 µM],-80*,-1%,-1%,u
COc1cc(OC)c2cc(C(=O)N/N=C/c3cccc(OC)c3O)[nH]c2c1,-25%,u,-104*,-26%,11µM*,4.5µM*
Cc1ccc(-n2sc3ccccc3c2=O)cc1,-3%,u,-32,-8%,i,3.2µM*
CCN(CC)C(=O)Oc1ccc2ccccc2c1Br,18%,u,-89*,9%,-3%,u
CC(C)(C)c1ccc(C(=O)Nc2ccc3nc(SCC(=O)N4CCCC4)sc3c2)cc1,10µM*,u,-97*,u,u,u
Clc1nssc1=Nc1ccc(Br)cc1,u,6%,u,-21%,i,-15%
Cc1nn2c(NCCN(C)C)c3c(nc2c1-c1ccccc1)CCCC3,-1%,-16%[46.1 µM],u,-13%,-25%,10µM*
Clc1ccc(CNc2ncnc3[nH]ncc23)cc1Cl,-21%,7.1µM*,-34,10µM*,11µM*,4µM*
CCOCCCn1c(SCC(=O)Nc2cccc(S(=O)(=O)NC3=NCCCCC3)c2)nc2ccccc2c1=O,-9%,x,-9,x,x,x
CCc1ccc2c(c1)NC(=O)C2(C)Cc1ccccc1Cl (configuration not stated),-13%,x,-9,-14%,i,x
COc1ccc(C(=O)C2CCCN(Cc3cccc(C)n3)C2)c(OC)c1 (configuration not stated),-15%,u,-33,-9%,-10%,u
NC(=O)COc1ccccc1C(=O)Nc1ccccc1,x,x,x,-8%,-6%,x
COc1ccc(N2CCN(C(c3ccccc3)c3nnnn3Cc3ccccc3)CC2)cc1 (configuration not stated),x,x,x,-21%,-16%,x
CCOc1ccccc1CN1CCCC(c2nc(C)ncc2-c2ccc(F)cc2)C1 (configuration not stated),-10%,x,x,-6%,-20%,x
C=CCN1C(=O)/C(=C2/Sc3ccc(OC)cc3N2C)SC1=Nc1ccccc1,-7%,u,-6,x,x,u
CC(=O)c1ccc(-c2cc(F)cc3c2OC(CNC(=O)C(C)N2CCOCC2)C3)s1 (configuration not stated),-15%,x,x,-11%,-4%,x
Clc1ccc(Cn2ncc3c(N4CCN(c5ccccc5)CC4)ncnc32)cc1,13µM*,x,-102*,u,u,x
O=C(COC(=O)c1ccccc1Cl)NC(=O)NCc1ccccc1,24%,8.2µM*,33,-17%,-5%,-1%
c1ccc2c(N3CCCCC3)ncnc2c1,-3%,-6%,-91*,x,x,0%
O=S1(=O)CCC(NC(=S)SCCOc2ccccc2)C1 (configuration not stated),14µM*,x,-69*,x,x,x
COc1ccc(C(=O)N2CCC(c3noc4ccccc34)CC2)cc1OC,x,x,-65*,x,x,x
CC(=O)Nc1ccc(CNc2nc3cc(-c4ccsc4)sc3c(=O)n2C)cc1,0%,x,-66*,-17%,6%,x
CCCn1c(=O)c(C(=O)NCc2ccccc2Cl)c(O)c2ccccc21,-14%,u,-37,-11%,i,1%
COc1ccc(NC(=O)CSc2ccc(NC(C)=O)cc2)cc1S(=O)(=O)N1CCOCC1,-12%,u,-8,-1%,i,19%[46.1 µM]
SMILES,FMDV antiviral,LASV entry inh,HCMV inh,Vaccinia Venus,Vaccinia mCherry,MARV entry inh
CCN(C(=O)CSc1nc2ccccc2n1CC(=O)Nc1ccccc1C)c1ccccc1,7%,-3%[46.1 µM],7,4%,-21%,x
CN(C)CC(=O)N[C@@H]1C=C[C@@H](CC(=O)NCCN2CCCCC2)O[C@@H]1CO,0%,x,-15,-10%,-7%,x
COc1cccc(C(=O)NC(C)c2nnc3n2CCN(CC=C(C)C)CC3)c1 (configuration not stated),-5%,x,x,-17%,-4%,x
O=C(NNc1c(Cl)cccc1Cl)c1sccc1Cl,4%,-3%,-75*,-20%,-7%,-1%
Cc1ccccc1OCC(=O)Nc1ccc2nc(SCC(=O)N3CCCC3)sc2c1,-22%,11%[46.1 µM],-35,-10%,-4%,u
Cc1cc(C)c(S(=O)(=O)Nc2ccc3c4c(cccc24)CC3)c(C)c1,6%,1µM*,-100*,u,u,u
COc1cccc(C2(CC(=O)N3CCC(c4nc5ccc(F)cc5[nH]4)CC3)CC(=O)N(C)C2=O)c1 (configuration not stated),9%,x,x,-2%,-3%,x
CCOC(=O)C1=C(C)N=c2s/c(=C\c3ccncc3)c(=O)n2C1c1ccc2c(c1)OCO2 (configuration not stated),25µM*,-14%,-13,-18%,x,-14%
O=C(Cc1coc2cc3c(cc12)CCC3)OCC(=O)N1CCCC1=O,14µM*,u,21,-11%,i,u
COc1cccc(/C=C/C(=O)OCC(=O)c2c[nH]c3ccccc23)c1OC,25µM*,12%,-17,-10%,-14%,2%
CCOC(=O)Cc1csc(NC(=O)Cn2cnc3c2c(=O)n(C)c(=O)n3C)n1,u,0%,15,1%,-3%,2%[46.1 µM]
CCOC(=O)C1=CCN(S(=O)(=O)c2ccccc2Br)C1c1ccc(Cl)cc1 (configuration not stated),x,x,-15,x,x,x
O=C(NCc1cccnc1)c1ccc(-c2ccc(F)c(F)c2)c2ccoc12,u,x,-85*,-25%,u,x
CCC(=O)C1=C(c2ccc(OC)c(OC)c2)N(C(=O)CC)n2c(nnc2-c2ccc(C)cc2)S1,-11%,u,34,-6%,-4%,x
CCC1CCCCN1S(=O)(=O)c1cc(C(=O)Nc2ccc(C)c(F)c2)ccc1F (configuration not stated),u,u,-91*,u,u,x
Cc1ccc(N(CC(=O)N2CCN(c3cccc(Cl)c3)CC2)S(=O)(=O)c2c(C)noc2C)cc1,-14%,u,-20,-15%,-17%,u
COc1ccc(NC(=O)N2CC3(CCN(C(=O)c4c(C)noc4C)CC3)C2)cc1,1%,x,x,x,x,x
CCC(COC)NC(=O)c1cnn(-c2ncc3c(n2)-c2ccccc2CC3)c1C (configuration not stated),29%,x,x,-12%,-20%,x
CCOc1ccccc1CNC(=O)Cn1nc(C)c2c(C)n(-c3ccc(C)cc3)nc2c1=O,16µM*,x,x,x,x,x
CC(=O)CSc1nc2ccc(Nc3nc(N4CCOCC4)nc(N4CCOCC4)n3)cc2s1,-10%,-13%,-13,x,x,u
COc1ccc2[nH]c3c(c2c1)CCN1C(=O)C(CC(=O)NCCC2=CCCCC2)C[C@H](C(=O)N2CCCCC2)[C@@]31C (some centres not stated),-9%,x,-22,u,10µM*,0%
O=c1c(-c2cccs2)nc2cnc(N3CCNCC3)nc2n1CCc1ccccc1,-17%,x,x,x,x,x
Cc1cc(-c2ccccc2)cc(C)n1,-10%,20%[46.1 µM],u,3%,-3%,-11%[46.1 µM]
CC1CC(C)CN(C(=O)c2ccc3c(c2NCCO)C(=O)c2ccccc2C3=O)C1 (configuration not stated),-21%,u,-13,15%,-24%,10µM*

# Assay outcomes as filed in PubChem BioAssay.
